Of roughly 7,900 targets only a part is listed; those with a hit were picked by preference. About 0.6% of all pairs of compound and target were hits. Values without a mark were called inactive.
How the values were obtained:
Experiment in all cases: log2 fold change, soluble protein after heating vs DMSO (PISA); higher = thermal stabilisation; K562 cells, 10 uM, 30 min; active = over 0.2 and 3.5 SD of the protein, either way, in both replicates (recomputed)
erlotinib = compound: C#Cc1cccc(Nc2ncnc3cc(OCCOC)c(OCCOC)cc23)c1 [erlotinib]
Method in brief: (§1)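 For each measurement, 10 μM compound was applied for 30 min to K562 cells at 2×10^6 cells/mL. Aliquots were heated for 3 min across 48°C-58°C, pooled, and extracted in PBS with 0.5% NP-40 at 4°C; the supernatant after 21,000xg for 90 min was soluble protein. This was quantified by TMTpro 16plex LC-MS/MS with channel sums equalised, and thermal stability was reported relative to control samples from duplicates, on a log2 fold-change scale.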

[1] = compound: C/C(=N\NC(=O)C1=CC(=CC=C1)S(=O)(=O)N2CCOCC2)/C3=C(C=CC(=C3)Cl)O
Method in brief: as §1

[2] = compound: C1=CC(=C(C=C1Cl)C2=NC3=NC=CN=C3C(=N2)NC4=CC=NC=C4)F
Method in brief: as §1

[3] = compound: C1=CC(=CC=C1C2=NC3=C(N2)C=C(C=C3)C(=O)N)OC4=CC=C(C=C4)Cl
Method in brief: as §1

[4] = compound: C1=CC2=C(C=CC(=C2)/C=C\3/C(=O)NC(=NCC4=CC=CS4)S3)N=C1
Method in brief: as §1

[5] = compound: C1=CC2=NC=CN=C2C=C1/C=C/3\C(=O)NC(=O)S3
Method in brief: as §1

[6] = compound: C1=CC=C(C=C1)C2=NC(=C(N2)C3=CC=NC=C3)C4=CC(=C(C=C4)Cl)O
Method in brief: as §1

[7] = compound: C1=CC=C2C(=C1)C3=NNC4=CC=CC(=C43)C2=O
Method in brief: as §1

[8] = compound: C1CCN(C1)C(=O)NC2=CC=CC(=C2)NC3=NC=C(C(=N3)NCCC4=CN=CN4)Br
Method in brief: as §1

[9] = compound: C1CN(CCC1(CC2=CC=C(C=C2)Cl)N)C3=NC=NC4=C3C=CN4
Method in brief: as §1

IRAK-1-4 Inhibitor I = compound: C1COCCN1CCN2C3=CC=CC=C3N=C2NC(=O)C4=CC(=CC=C4)[N+](=O)[O-] [IRAK-1-4 Inhibitor I]
Method in brief: as §1

ibrutinib = compound: C=CC(=O)N1CCC[C@@H](n2nc(-c3ccc(Oc4ccccc4)cc3)c3c(N)ncnc32)C1 [ibrutinib]
Method in brief: as §1

[10] = compound: CC(=O)c1cnc2ccc(-c3cc(Cl)c(O)c(Cl)c3)nc2c1N[C@H]1CC[C@H](CN(C)C)CC1
Method in brief: as §1

ralimetinib = compound: CC(C)(C)Cn1c(N)nc2ccc(-c3[nH]c(C(C)(C)C)nc3-c3ccc(F)cc3)nc21 [ralimetinib]
Method in brief: as §1

[11] = compound: CC(C)(O)CC(=O)NCCn1ccc2ncnc(Nc3ccc(Oc4cccc(C(F)(F)F)c4)c(Cl)c3)c21
Method in brief: as §1

[12] = compound: CC(C)C1=C2N=C(C=C(N2N=C1)NCC3=CC=CC=C3)NCCCCCCN
Method in brief: as §1

[13] = compound: CC(C)C[C@@H](C=O)NC(=O)[C@H](CC(C)C)NC(=O)[C@H](CC(C)C)NC(=O)OCc1ccccc1
Method in brief: as §1

pinometostat = compound: CC(C)N(C[C@H]1O[C@@H](n2cnc3c(N)ncnc32)[C@H](O)[C@@H]1O)[C@H]1C[C@@H](CCc2nc3cc(C(C)(C)C)ccc3[nH]2)C1 [pinometostat]
Method in brief: as §1

[14] = compound: CC1=C(C(CC(=O)N1)C2=CC=C(C=C2)C(F)(F)F)C(=O)NC3=C(C=C4C(=C3)C=NN4)F
Method in brief: as §1

[15] = compound: CC1=C(C2=C(C=C1)C(=O)C3=CC=CC=C3N2CCCN)C
Method in brief: as §1

UniProt Q9Y5B9, sequence (Q9Y5B9 whole entry, looked up): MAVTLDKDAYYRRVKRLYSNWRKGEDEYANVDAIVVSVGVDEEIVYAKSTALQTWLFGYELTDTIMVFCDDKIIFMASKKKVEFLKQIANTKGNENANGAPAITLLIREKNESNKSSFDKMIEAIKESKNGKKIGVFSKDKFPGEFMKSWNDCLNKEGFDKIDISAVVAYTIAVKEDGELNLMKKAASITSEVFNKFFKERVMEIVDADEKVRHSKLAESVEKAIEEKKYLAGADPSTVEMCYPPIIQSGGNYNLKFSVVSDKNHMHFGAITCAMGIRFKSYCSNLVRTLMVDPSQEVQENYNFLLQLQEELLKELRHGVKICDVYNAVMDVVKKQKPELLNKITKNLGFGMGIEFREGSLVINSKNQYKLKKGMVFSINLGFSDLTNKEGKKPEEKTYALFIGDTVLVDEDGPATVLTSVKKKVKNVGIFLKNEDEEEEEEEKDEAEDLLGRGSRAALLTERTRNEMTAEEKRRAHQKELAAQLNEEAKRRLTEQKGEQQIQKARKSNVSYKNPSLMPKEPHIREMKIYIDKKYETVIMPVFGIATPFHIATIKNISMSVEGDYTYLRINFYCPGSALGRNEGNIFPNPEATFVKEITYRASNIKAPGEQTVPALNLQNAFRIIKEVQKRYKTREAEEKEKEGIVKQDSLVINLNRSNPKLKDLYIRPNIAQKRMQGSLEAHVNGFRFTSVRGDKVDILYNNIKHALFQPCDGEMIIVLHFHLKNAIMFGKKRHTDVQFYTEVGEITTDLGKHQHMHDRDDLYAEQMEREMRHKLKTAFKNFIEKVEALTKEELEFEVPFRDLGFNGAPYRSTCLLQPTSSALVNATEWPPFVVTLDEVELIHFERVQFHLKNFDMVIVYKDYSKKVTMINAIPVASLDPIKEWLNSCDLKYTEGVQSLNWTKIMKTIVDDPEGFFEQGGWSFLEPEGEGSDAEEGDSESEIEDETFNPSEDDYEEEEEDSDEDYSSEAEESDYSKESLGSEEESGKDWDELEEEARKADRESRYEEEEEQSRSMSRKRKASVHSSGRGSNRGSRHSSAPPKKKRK
UniProt Q9H254, sequence (Q9H254 whole entry, looked up): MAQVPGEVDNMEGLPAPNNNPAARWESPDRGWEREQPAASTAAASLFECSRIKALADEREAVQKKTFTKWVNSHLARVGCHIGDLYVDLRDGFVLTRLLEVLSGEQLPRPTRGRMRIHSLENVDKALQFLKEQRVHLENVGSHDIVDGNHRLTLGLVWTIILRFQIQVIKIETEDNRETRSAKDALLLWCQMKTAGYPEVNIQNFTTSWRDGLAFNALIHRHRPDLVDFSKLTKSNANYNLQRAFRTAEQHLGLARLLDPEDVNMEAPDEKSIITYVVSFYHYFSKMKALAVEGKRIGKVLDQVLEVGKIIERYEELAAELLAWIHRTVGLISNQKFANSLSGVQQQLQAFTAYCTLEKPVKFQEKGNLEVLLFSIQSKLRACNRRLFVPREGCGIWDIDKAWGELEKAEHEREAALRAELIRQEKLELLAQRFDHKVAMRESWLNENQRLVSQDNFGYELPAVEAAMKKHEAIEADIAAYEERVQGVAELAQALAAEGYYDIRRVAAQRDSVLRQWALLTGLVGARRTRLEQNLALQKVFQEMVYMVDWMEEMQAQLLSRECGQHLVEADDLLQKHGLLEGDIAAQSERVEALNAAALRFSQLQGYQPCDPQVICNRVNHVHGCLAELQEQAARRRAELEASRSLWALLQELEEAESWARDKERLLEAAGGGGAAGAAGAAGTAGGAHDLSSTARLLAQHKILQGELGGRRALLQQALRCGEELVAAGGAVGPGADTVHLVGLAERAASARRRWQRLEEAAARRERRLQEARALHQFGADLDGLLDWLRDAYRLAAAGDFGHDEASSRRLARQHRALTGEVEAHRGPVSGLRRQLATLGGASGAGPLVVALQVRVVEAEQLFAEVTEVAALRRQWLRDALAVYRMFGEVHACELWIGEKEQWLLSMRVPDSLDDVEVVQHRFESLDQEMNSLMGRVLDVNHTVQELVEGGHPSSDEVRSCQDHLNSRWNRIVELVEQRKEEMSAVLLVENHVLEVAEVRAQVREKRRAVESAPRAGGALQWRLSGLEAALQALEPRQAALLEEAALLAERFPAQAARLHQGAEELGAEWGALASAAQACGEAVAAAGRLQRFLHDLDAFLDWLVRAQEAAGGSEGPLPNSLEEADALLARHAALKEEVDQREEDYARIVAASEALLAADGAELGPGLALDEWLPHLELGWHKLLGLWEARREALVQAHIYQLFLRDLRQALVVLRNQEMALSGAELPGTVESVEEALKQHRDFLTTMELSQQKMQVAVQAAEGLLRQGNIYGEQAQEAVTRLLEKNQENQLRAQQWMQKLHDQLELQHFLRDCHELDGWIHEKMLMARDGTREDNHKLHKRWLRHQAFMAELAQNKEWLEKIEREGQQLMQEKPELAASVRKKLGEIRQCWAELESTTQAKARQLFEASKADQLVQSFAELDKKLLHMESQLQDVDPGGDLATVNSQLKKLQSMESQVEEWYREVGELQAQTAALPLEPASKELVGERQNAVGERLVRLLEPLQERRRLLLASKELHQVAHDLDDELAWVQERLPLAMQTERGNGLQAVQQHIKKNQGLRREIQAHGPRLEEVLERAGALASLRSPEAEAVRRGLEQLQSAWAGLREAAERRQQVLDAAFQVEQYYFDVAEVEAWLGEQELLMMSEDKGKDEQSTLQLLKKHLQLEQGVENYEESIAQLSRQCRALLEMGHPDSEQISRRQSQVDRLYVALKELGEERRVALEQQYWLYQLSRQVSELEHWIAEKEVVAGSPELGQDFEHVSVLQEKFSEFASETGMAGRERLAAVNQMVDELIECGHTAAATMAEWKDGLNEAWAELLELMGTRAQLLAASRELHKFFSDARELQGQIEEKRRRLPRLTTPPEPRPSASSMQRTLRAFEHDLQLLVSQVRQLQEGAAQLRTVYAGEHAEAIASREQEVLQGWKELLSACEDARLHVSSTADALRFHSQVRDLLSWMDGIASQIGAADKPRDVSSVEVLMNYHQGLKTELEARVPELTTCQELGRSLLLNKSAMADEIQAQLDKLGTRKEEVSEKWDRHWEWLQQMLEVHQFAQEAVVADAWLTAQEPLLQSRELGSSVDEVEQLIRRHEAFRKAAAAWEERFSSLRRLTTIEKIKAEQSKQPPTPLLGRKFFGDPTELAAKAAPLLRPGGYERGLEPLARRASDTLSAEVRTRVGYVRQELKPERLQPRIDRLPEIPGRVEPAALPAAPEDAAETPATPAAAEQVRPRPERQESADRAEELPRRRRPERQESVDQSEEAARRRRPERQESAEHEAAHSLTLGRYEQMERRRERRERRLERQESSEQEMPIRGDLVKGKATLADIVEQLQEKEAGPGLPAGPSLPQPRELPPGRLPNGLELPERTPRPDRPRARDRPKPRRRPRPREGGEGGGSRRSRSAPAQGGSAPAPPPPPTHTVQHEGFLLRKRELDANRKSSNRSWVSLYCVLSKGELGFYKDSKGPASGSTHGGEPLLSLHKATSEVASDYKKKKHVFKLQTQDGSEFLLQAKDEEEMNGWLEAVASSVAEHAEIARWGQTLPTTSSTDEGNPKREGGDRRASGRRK
UniProt Q01085, sequence (Q01085 whole entry, looked up): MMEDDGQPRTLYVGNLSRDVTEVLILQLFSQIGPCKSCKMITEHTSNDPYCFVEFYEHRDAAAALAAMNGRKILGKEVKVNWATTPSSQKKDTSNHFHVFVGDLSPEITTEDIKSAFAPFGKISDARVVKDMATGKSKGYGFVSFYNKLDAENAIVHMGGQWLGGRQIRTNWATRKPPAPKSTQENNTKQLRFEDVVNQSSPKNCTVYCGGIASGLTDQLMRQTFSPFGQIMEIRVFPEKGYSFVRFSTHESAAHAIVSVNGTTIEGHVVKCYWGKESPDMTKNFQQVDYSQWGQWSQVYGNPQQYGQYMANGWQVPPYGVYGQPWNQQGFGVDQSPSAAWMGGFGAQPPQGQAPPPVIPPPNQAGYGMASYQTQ
UniProt Q4KMP7, sequence (Q4KMP7 whole entry, looked up): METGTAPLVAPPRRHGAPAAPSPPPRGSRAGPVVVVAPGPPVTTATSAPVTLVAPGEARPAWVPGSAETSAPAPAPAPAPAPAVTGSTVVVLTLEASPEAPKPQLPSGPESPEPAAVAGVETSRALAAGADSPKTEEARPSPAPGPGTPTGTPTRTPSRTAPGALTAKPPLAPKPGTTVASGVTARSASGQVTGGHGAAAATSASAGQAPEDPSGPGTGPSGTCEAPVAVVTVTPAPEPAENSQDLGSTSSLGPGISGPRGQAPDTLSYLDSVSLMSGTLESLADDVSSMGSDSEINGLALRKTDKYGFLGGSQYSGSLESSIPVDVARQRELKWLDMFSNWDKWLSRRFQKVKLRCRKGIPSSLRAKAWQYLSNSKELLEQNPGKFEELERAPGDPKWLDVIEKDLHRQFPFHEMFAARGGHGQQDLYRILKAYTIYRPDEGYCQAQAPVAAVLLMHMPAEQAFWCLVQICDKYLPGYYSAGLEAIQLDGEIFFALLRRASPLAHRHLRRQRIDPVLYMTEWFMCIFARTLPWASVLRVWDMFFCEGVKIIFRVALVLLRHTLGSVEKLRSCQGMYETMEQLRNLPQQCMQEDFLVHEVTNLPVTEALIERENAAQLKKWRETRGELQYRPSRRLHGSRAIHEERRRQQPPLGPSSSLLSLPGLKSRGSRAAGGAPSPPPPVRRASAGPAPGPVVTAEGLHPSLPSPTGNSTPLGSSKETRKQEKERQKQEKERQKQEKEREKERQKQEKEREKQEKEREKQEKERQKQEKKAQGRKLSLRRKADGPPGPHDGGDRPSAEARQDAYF
UniProt Q9BSF4, sequence (Q9BSF4 whole entry, looked up): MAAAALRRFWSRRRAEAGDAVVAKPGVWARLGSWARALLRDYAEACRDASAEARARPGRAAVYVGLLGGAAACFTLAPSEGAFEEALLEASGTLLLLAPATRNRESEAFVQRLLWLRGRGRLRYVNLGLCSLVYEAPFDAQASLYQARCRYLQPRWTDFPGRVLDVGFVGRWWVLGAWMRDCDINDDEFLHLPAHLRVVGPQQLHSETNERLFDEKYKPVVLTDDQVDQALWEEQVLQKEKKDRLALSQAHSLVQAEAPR

Target	log2 fold change (erlotinib)	log2 fold change [1]	log2 fold change [2]	log2 fold change [3]	log2 fold change [4]	log2 fold change [5]	log2 fold change [6]	log2 fold change [7]	log2 fold change [8]	log2 fold change [9]	log2 fold change (IRAK-1-4 Inhibitor I)	log2 fold change (ibrutinib)	log2 fold change [10]	log2 fold change (ralimetinib)	log2 fold change [11]	log2 fold change [12]	log2 fold change [13]	log2 fold change (pinometostat)	log2 fold change [14]	log2 fold change [15]
TAX1BP1 (UniProt Q86VP1)	-0.079	-0.005	0.007	0.044	0.035	0.037	-0.044	-0.006	-0.015	-0.027	-0.015	-0.007	-0.195	0.066	-0.008	-0.124	0.076	0.088	0.075	-0.006
STEAP3 isoform 2 (UniProt Q658P3)	0.053	0.038	0.017	-0.019	0.053	0.02	-0.008	0.004	-0.036	0.032	-0.002	-0.005	-0.067	0.013	-0.087	-0.011	0.032	0.043	0.019	0.044
STAT5A (UniProt P42229)	0.033	0.173	0.035	0.048	0.083	0.01	0.06	-0.026	-0.077	-0.028	-0.116	-0.088	-0.164	0.046	0.019	-0.053	0.006	0.033	-0.002	-0.009
TGFBI (UniProt Q15582)	0.003	-0.018	0.054	0.009	0.132	0.034	0.009	-0.133	-0.037	0.029	0.026	0.149	0.045	-0.099	0.244	-0.044	0.05	-0.092	0.115	-0.039
STAT3 (UniProt P40763)	-0.023	0.147	0.026	0.007	0.031	0.031	0.011	-0.001	-0.01	-0.036	-0.038	-0.044	0.009	-0.001	-0.08	-0.261 (active)	0.024	0	-0.05	-0.057
SOAT1 (UniProt P35610)	0.174	0.099	-0.034	-0.063	0.141	0.063	0.074	-0.038	0.001	0.026	0.1	-0.008	-0.031	0.031	-0.04	-0.014	0.303	-0.017	-0.041	0.053
SPTBN4 (UniProt Q9H254)	0.29	0	-0.045	0.078	0.066	-0.027	0.035	0.061	0.066	-0.05	-0.008	0.1	-0.06	-0.032	-0.025	-0.671 (active)	-0.07	-0.007	0.024	-0.016
TK1 (UniProt P04183)	-0.029	0.004	0.044	0.017	-0.02	-0.012	-0.03	-0.011	-0.028	0.046	0.037	0.025	0.003	-0.048	-0.016	0.059	-0.001	-0.013	0.06	-0.01
STX17 (UniProt P56962)	0.206	0.003	0.124	0.015	0.041	0.016	-0.01	0.059	-0.004	0.027	-0.062	0.002	0.031	0.037	-0.063	-0.235	0.028	0.006	0.062	0.138
TBC1D10B (UniProt Q4KMP7)	-0.013	0.063	-0.018	0.039	-0.008	0.036	-0.033	-0.109	-0.024	-0.033	-0.001	0.025	-0.342 (active)	0.009	-0.006	-0.027	0.021	0.063	-0.015	0.057
TIMM29 (UniProt Q9BSF4)	0.028	0.042	0.049	-0.025	0.064	0.018	-0.035	-0.024	0.037	0.011	-0.202	0.024	-0.014	-0.101	0.008	0.071	-0.031	0.444 (active)	-0.004	-0.052
TLK2 isoform 2 (UniProt Q86UE8)	0	0.008	0.04	0.074	-0.041	-0.016	0.064	0	0.017	-0.048	0.035	-0.011	-0.144	-0.003	-0.077	0.011	0.025	-0.004	-0.015	0.282 (active)
SMARCAD1 isoform 2 (UniProt Q9H4L7)	0.089	0.052	0.071	0.007	0.05	-0.026	0.025	0.022	-0.02	-0.052	-0.031	-0.016	0.014	-0.009	-0.201	-0.2	0.029	-0.003	-0.007	0.144
SUPT16H (UniProt Q9Y5B9)	0.177	0.25	0.091	-0.012	0.155	0	0.064	0.098	-0.098	-0.011	-0.155	-0.139	-0.259	-0.059	-0.174	-0.26	0.083	0.044	-0.015	-1.34 (active)
TIAL1 isoform 2 (UniProt Q01085)	0.013	-0.004	0.002	0	0.02	0.008	-0.026	0.018	0.032	-0.004	0.044	0.011	-0.035	-0.05	0.001	0.106	0.019	-0.039	-0.02	0.238 (active)
SLC27A2 (UniProt O14975)	0	0.057	0.054	0.032	0.101	0.005	0.108	0.018	-0.001	0.035	-0.039	0.144	-0.125	0.013	0.366 (active)	0.015	0.055	0.01	-0.045	0.03
